Source: PubChem BioAssay (NCATS)
For part of these data: Results with a measured potency or affinity are listed apart. The source made the active and inactive calls. The rule behind the calls is not given here.

Experiments:
[1] = Ebola virus entry assay, green fluorescence channel
[2] = Ebola virus entry assay, blue channel fluorescence
[3] = Ebola virus entry assay, ratio channel
[4] = Ebola virus entry assay, green channel fluorescence
[5] = Ebola virus entry assay, reporter ratio channel; Channel type: primary
[6] = Ebola virus entry assay, blue channel (ratio component)

Measured: efficacy
Throughout, for efficacy: 0% is about no effect.

C/C(=C(\CCOP(=O)(O)O)SC(=O)c1ccccc1)N(C=O)Cc1cnc(C)nc1N
inactive: [1] -17.4% | [2] | [3] | [4] | [5] | [6]

CC1(C)[C@@H](OC(=O)CCC(=O)O)CC[C@]2(C)[C@H]3C(=O)C=C4[C@@H]5C[C@@](C)(C(=O)O)CC[C@]5(C)CC[C@@]4(C)[C@]3(C)CC[C@@H]12
inactive: [1] 12.7% | [2] | [3] | [4] | [5] | [6]

COC(=O)C1=C(C)NC(C)=C(C(=O)OC)C1c1ccccc1[N+](=O)[O-]
inactive: [1] 16.8% | [2] | [3] | [4] | [5] | [6]

O=c1[nH]c2cc(Cl)ccc2n1C1CCNCC1
inactive: [1] 11.1% | [2] | [3] | [4] | [5] | [6]

CCCCOC(=O)CCCCCCCCC(=O)OCCCC
inactive: [1] -13.9% | [2] | [3] | [4] | [5] | [6]
